SMILES strings stand for the structures. Several values for one entry are separate records, joined by “and”; a condition that tells them apart may be missing. Identical values can stand only once. Inconclusive results are not listed. Some structures have more than one record in an assay (separate samples or runs), and their calls can disagree. Activity calls are given as the source filed them. Calls follow the shape of the dose curve; as a rule, active = well fitted curve in the direction sought with a large enough effect in the repeat runs; inconclusive = weak or mixed curves; inactive = no such curve, though single readings can be large; an effect the other way counts as inactive or inconclusive.

Experiment [1] is described as follows: qHTS RealTime-Glo MT Cell Viability Assay in HEK293 cells - 16 hour (AID 1224872). Also: nearly all actives have a fitted effect of over 50% in size. Also: potency is read from the fitted curve at half-maximal effect. In a few lines:
(§1)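 Viability tracked continuously by luminescence as live cells reduce a prosubstrate for NanoLuc; HEK293 cells preincubated 5 h, compound-treated at 37 C, and read at 0, 8, 16, 24, 32 and 40 h.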
On the technique in general: In qHTS, concentration-response curves come from the screen itself.

Experiment [2] in a line: qHTS RealTime-Glo MT Cell Viability Assay in HepG2 cells - 8 hour (AID 1224873). Also: nearly all actives have a fitted effect of over 55% in size. In a few lines: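 HepG2 cells mixed with RealTime-Glo MT reagents (NanoLuc plus cell-permeant prosubstrate) were seeded at 600 cells/well, incubated 5 h at 37 C/5% CO2, then pinned with compounds in DMSO; nonlytic luminescence tracked viability during 40 h treatment.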
Experiment [3] in a line: qHTS RealTime-Glo MT Cell Viability Assay in HEK293 cells - 40 hour (AID 1224874). Also: nearly all actives have a fitted effect of over 50% in size. Also: potency is read from the fitted curve at half-maximal effect. Particulars: RealTime-Glo luminescence; max response: stronger effect = lower value. In a few lines: (§2)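 HEK293 cells mixed with RealTime-Glo reagents (NanoLuc plus cell-permeant prosubstrate) at 600 cells/well, preincubated 5 h at 37 C/5% CO2, then given 23 nL compound in DMSO. Nonlytic luminescence from viable cells was read at 0, 8, 16, 24, 32 and 40 h.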

Experiment [4] is described as follows: A CellTox Green Cytotoxicity Assay to monitor cytotoxicity in HEK293 cells - 24 hour (AID 1224875). Also: series mostly up to about 77 µM; nearly all actives have a fitted effect of over 45% in size. An outline of the steps: (§3)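 HEK293 cells premixed with CellTox Green dye were seeded at 600 cells/well and left 5 h at 37 C/5% CO2 before pin transfer of 23 nL compound in DMSO. Fluorescence from dye bound to dead-cell DNA was read during 40 h treatment.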
Experiment [5] can be described thus: A CellTox Green Cytotoxicity Assay to monitor cytotoxicity in HepG2 cells - 16 hour (AID 1224876). Also: nearly all actives have a fitted effect of over 45% in size. An outline of the steps:
(§4)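 HepG2 cells were seeded together with the CellTox Green dye at 600 cells/well, left 5 h at 37 C/5% CO2, then given compounds in DMSO. Fluorescence from dye bound to dead-cell DNA was read repeatedly over 40 h of treatment at 37 C.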

The nature of experiment [6]: qHTS RealTime-Glo MT Cell Viability Assay in HepG2 cells - 32 hour (AID 1224877). Also: nearly all actives have a fitted effect of over 55% in size. An outline of the steps: (§5)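 Viability was tracked continuously by NanoLuc luminescence from prosubstrate reduced by living HepG2 cells, at successive time points over 40 h of compound exposure. Cells with reagent were preincubated 5 h at 37 °C before compound addition.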
A short description of experiment [7]: A CellTox Green Cytotoxicity Assay to monitor cytotoxicity in HepG2 cells - 24 hour (AID 1224878). Also: nearly all actives have a fitted effect of over 45% in size. An outline of the steps:
as §4

Experiment [8] can be described thus: A CellTox Green Cytotoxicity Assay to monitor cytotoxicity in HepG2 cells - 40 hour (AID 1224879). Also: nearly all actives have a fitted effect of over 40% in size. Also: potency is read from the fitted curve at half-maximal effect. An outline of the steps: as §4
A short description of experiment [9]: qHTS RealTime-Glo MT Cell Viability Assay in HEK293 cells - 0 hour (AID 1224880). Also: top concentration of the series differs between compounds; nearly all actives have a fitted effect of over 45% in size. In a few lines: as §2
Experiment [10] in a line: A CellTox Green Cytotoxicity Assay to monitor cytotoxicity in HEK293 cells - 32 hour (AID 1224881). Also: nearly all actives have a fitted effect of over 40% in size. An outline of the steps: as §3
A short description of experiment [11]: A CellTox Green Cytotoxicity Assay to monitor cytotoxicity in HepG2 cells - 0 hour (AID 1224882). Also: nearly all actives have a fitted effect of over 35% in size. An outline of the steps: as §4
Experiment [12] in a line: A CellTox Green Cytotoxicity Assay to monitor cytotoxicity in HepG2 cells - 32 hour (AID 1224883). Also: nearly all actives have a fitted effect of over 50% in size. Also: potency is read from the fitted curve at half-maximal effect. In a few lines: as §4
The nature of experiment [13]: A CellTox Green Cytotoxicity Assay to monitor cytotoxicity in HEK293 cells - 8 hour (AID 1224884). Also: nearly all actives have a fitted effect of over 35% in size. In a few lines: as §3
The nature of experiment [14]: qHTS RealTime-Glo MT Cell Viability Assay in HepG2 cells - 16 hour (AID 1224885). Also: nearly all actives have a fitted effect of over 50% in size. In a few lines:
as §5

Experiment [15] is described as follows: qHTS RealTime-Glo MT Cell Viability Assay in HEK293 cells - 24 hour (AID 1224886). Also: nearly all actives have a fitted effect of over 50% in size. Also: potency is read from the fitted curve at half-maximal effect. An outline of the steps:
as §1

A short description of experiment [16]: qHTS RealTime-Glo MT Cell Viability Assay in HepG2 cells - 0 hour (AID 1224889). Also: nearly all actives have a fitted effect of over 50% in size. In a few lines:
as §5

Experiment [17] can be described thus: A CellTox Green Cytotoxicity Assay to monitor cytotoxicity in HepG2 cells - 8 hour (AID 1224890). Also: nearly all actives have a fitted effect of over 45% in size. An outline of the steps:
as §4

The nature of experiment [18]: qHTS RealTime-Glo MT Cell Viability Assay in HEK293 cells - 8 hour (AID 1224887). In a few lines: as §2
Experiment [19] in a line: A CellTox Green Cytotoxicity Assay to monitor cytotoxicity in HEK293 cells - 16 hour (AID 1224888). Also: nearly all actives have a fitted effect of over 35% in size. In a few lines: as §3
The nature of experiment [20]: qHTS assay to identify small molecule antagonists of the estrogen receptor alpha (ER-alpha) signaling pathway using the BG1 cell line in the presence of 0.1 nM 17-beta-estradiol - cell viability counter screen (AID 1259241). Also: nearly all actives have a fitted effect of over 40% in size. An outline of the steps: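 Cells were plated and left 24 hr, compounds in DMSO were pinned in, 17beta-estradiol was added to 0.1 nM final, and after 22 hr CellTiter-Fluor reagent was added for 30 min before fluorescence was read.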
% is scaled to controls: 0 for no effect and ±100 for the full control effect.

Consider `O=C(Nc1ncc([N+](=O)[O-])s1)c1cccs1`, for which the Potency entry in [1], in experiment [2], in experiment [4], in experiment [5], in experiment [6] and in experiment [7] was “inactive” in each case. For the same compound, the Potency entry in experiment [8], in [9], in experiment [10], in experiment [11], in experiment [12] and in experiment [13] was “inactive” each time. In addition, the Potency entry in experiment [14], in experiment [15], in experiment [16] and in experiment [17] was “inactive” each time. Besides, in [3], the max response was -20.9% (inactive).

Regarding `Nc1c2c(nc3ccccc13)CCCC2`, the Potency result in [1], in [2], in [4], in experiment [5], in experiment [6] and in experiment [7] was “inactive” each time. The Potency result in [8], in experiment [9], in experiment [10], in [11], in [12] and in [13] was “inactive” in each case. Besides, the Potency entry in experiment [14], in experiment [15], in experiment [18], in experiment [16] and in experiment [17] was “inactive” in each case. For the same compound, the max response in experiment [3] was -28% (inactive) and -11.6% (inactive) and 18.3% (inactive).

On to `CCc1nc(N)nc(N)c1-c1ccc(Cl)cc1`, for which the Potency entry in [1], in experiment [2], in experiment [4], in experiment [5], in experiment [6] and in experiment [7] was “inactive” each time. Further, the Potency result in experiment [8], in experiment [9], in [10], in experiment [11], in experiment [12] and in experiment [13] was “inactive” in each case. Also, the Potency result in experiment [14], in experiment [15], in experiment [16] and in experiment [17] was “inactive” throughout. The Potency in [3] is 3.52 µM (active) and 12.3 µM (active) and 5.35 µM (active).

`CC(C)NCC(O)c1ccc(O)c(O)c1` (centres undefined): the Potency is 48.4 µM (active) and inactive in [1]; 38.4 µM (active) in [3]; 48.4 µM (active) and inactive in [15]. In addition, the Potency entry in experiment [2], in experiment [4], in experiment [5], in experiment [6], in experiment [7] and in experiment [8] was “inactive” each time. Besides, the Potency result in experiment [9], in experiment [10], in experiment [11], in [12], in experiment [13] and in [18] was “inactive” in each case. For the same compound, the Potency entry in experiment [19], in experiment [16], in experiment [17] and in experiment [20] was “inactive” throughout. Moreover, in [3], the max response is 1.41% (inactive).

On to `Cn1c(=O)c2c(ncn2C)n(C)c1=O`, for which the Potency entry in experiment [1], in experiment [2], in experiment [4], in [5], in experiment [6] and in experiment [7] was “inactive” in each case. In addition, the Potency entry in [8], in experiment [9], in experiment [10], in experiment [11], in [12] and in experiment [13] was “inactive” throughout. Moreover, the Potency entry in [14], in experiment [15], in [18], in [16] and in experiment [17] was “inactive” each time. For the same compound, in [3], the max response is -15% (inactive) and -0.566% (inactive) and 6.55% (inactive).

On to `NS(=O)(=O)c1cc2c(cc1Cl)NCNS2(=O)=O`, for which the Potency entry in [1], in experiment [2], in [4], in experiment [5], in experiment [6] and in experiment [7] was “inactive” throughout. The Potency entry in [8], in [9], in [10], in experiment [11], in [12] and in experiment [13] was “inactive” each time. For the same compound, the Potency entry in [14], in experiment [15], in [18], in experiment [16] and in [17] was “inactive” each time. Moreover, in experiment [3], the max response was 0.173% (inactive) and -4.85% (inactive) and 1.86% (inactive).

For the compound `CC(O)(P(=O)(O)O)P(=O)(O)O`, the Potency result in experiment [1], in [2], in experiment [4], in [5], in experiment [6] and in experiment [7] was “inactive” throughout. Further, the Potency entry in experiment [8], in [9], in experiment [10], in experiment [11], in experiment [12] and in experiment [13] was “inactive” in each case. Besides, the Potency entry in experiment [14], in [16] and in experiment [17] was “inactive” throughout. The max response in experiment [3] was -0.279% (inactive) and 1.56% (inactive) and -3.74% (inactive). The Potency entry in experiment [15] was “inactive and 436 nM (active)”.

Turning to `Cc1cc(=O)oc2cc(O)ccc12`, the Potency entry in experiment [1], in experiment [2], in experiment [4], in experiment [5], in experiment [6] and in experiment [7] was “inactive” throughout. Besides, the Potency result in experiment [8], in experiment [9], in [10], in [11], in experiment [12] and in experiment [13] was “inactive” each time. The Potency entry in experiment [14], in experiment [15], in experiment [16] and in experiment [17] was “inactive” each time. In experiment [3], the max response was -14.5% (inactive) and -7.95% (inactive) and -6.84% (inactive).

Regarding `CNNCc1ccc(C(=O)NC(C)C)cc1`, the Potency result in [1], in [2], in experiment [4], in experiment [5], in [6] and in [7] was “inactive” each time. Also, the Potency entry in experiment [9], in experiment [10], in [11], in experiment [13], in experiment [14] and in [15] was “inactive” throughout. Besides, the Potency result in experiment [18], in experiment [19], in experiment [16], in experiment [17] and in [20] was “inactive” throughout. In addition, the max response in experiment [3] was 2.93% (inactive) and 2.31% (inactive) and 7.98% (inactive). Besides, the Potency in experiment [8] was 24.5 µM (active) and 15.5 µM (active) and 23.9 µM (active); in experiment [12], 24.5 µM (active) and 19.5 µM (active).

On to `CC(=O)CC(c1ccccc1)c1c(O)c2ccccc2oc1=O` (centres undefined), for which the Potency entry in experiment [1], in experiment [2], in experiment [4], in [5], in experiment [6] and in experiment [7] was “inactive” throughout. The Potency result in [8], in experiment [9], in [10], in [11], in experiment [12] and in experiment [13] was “inactive” throughout. For the same compound, the Potency result in [14], in experiment [15], in experiment [16] and in [17] was “inactive” each time. For the same compound, the max response in experiment [3] is 5.95% (inactive) [middle of 4 runs].

The values above are taken from PubChem BioAssay (Tox21).
